Bioassay records: PubChem, National Center for Advancing Translational Sciences (NCATS)
HP1b binding inh = HP1-beta chromodomain-methylated histone interaction inhibition; P83916; AlphaScreen HP1-beta / biotin-H3K9me3 peptide binding; Potency, µM (series often up to 114 µM), without a hit: at the top dose activity change, negative = inhibition, most hits filed as inhibitors; 390,000 tested, 0.56% active; AID 540317; note: nearly all actives have a fitted effect of over 70% in size
Target sequence (P83916 whole entry, looked up): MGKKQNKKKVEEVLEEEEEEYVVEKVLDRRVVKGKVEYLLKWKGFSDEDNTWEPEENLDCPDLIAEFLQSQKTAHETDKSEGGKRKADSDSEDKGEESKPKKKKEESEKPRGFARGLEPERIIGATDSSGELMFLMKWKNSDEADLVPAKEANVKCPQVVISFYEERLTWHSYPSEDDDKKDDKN
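HP1-beta protein (50 nM final) preincubated 30 min at room temperature with biotinylated H3(1-18)K9me3 peptide (50 nM) in PBS pH 7.4, 0.01% Tween-20, then compound added for 30 min. AlphaScreen streptavidin donor/nickel chelate acceptor beads (10 ug/mL final), 30 min dark, luminescence read.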
BAZ2B block = blocks human BAZ2B. Potency, µM (series often up to 114 µM), without a hit: at the top dose activity change, negative = inhibition, actives largely listed as inhibitors. 360,000 tested, 4.4% active. AlphaScreen BAZ2B-H3K14Ac peptide displacement. Q9UIF8. AID 504333; note: % is set by controls: 0 for no effect and ±100 for the full control effect; nearly all actives have a fitted effect of over 60% in size
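BAZ2B (50 nM) with biotin-H3(5-23)K14Ac peptide (50 nM) in PBS pH 7.4, 0.01% Tween-20, preformed 30 min, then compound 30 min at room temperature; top concentration 110uM. AlphaScreen streptavidin donor/nickel chelate acceptor beads (10 ug/mL final), 20 min dark, signal read.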
JMJD2A Tudor inh = JMJD2A Tudor domain (human) inhibition; Potency, µM (titrated, usually from 114 µM), without a hit: at the highest dose activity change, negative = inhibition, hits mostly inhibitors; O75164; 390,000 tested, 4.4% active; AID 504339; AlphaScreen JMJD2A-Tudor / H3K4me3 peptide binding; note: % is set by controls: 0 for no effect and ±100 for the full control effect; nearly all actives have a fitted effect of over 50% in size
Sfp inh = inhibitors of Bacillus subtilis Sfp phosphopantetheinyl transferase; Potency, µM, inactives show largest response in the series, negative = inhibition, hits mostly inhibitors; AID 1490; Biochemical Sfp PPTase activity, qHTS; 310,000 tested, 3.5% active; Q9F4F7;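 note: the enzyme is Sfp with the accession as filed and its product quenches rhodamine fluorescence; 0% = enzyme reaction without inhibitor and -100% = no enzyme wells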
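Reaction rates are the 30-min fluorescence difference (ex 525, em 598 nm) in wells containing 15 nM Sfp, 5 uM rhodamine-CoA and 12.5 uM BHQ-2-YbbR at pH 7.6 with 10 mM MgCl2.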
G9a block = inhibitors of human histone lysine methyltransferase G9a; AID 504332; 350,000 tested, 8.8% active; G9a H3K9 monomethylation, AlphaScreen, 2 h; Potency, µM (doses to about 102 µM), without a hit: top-dose activity, negative = inhibition, hits mostly inhibitors; Q96KQ7; note: % is set by controls: 0 for no effect and ±100 for the full control effect; nearly all actives have a fitted effect of over 75% in size
Target sequence (Q96KQ7 913-1193 limits assumed): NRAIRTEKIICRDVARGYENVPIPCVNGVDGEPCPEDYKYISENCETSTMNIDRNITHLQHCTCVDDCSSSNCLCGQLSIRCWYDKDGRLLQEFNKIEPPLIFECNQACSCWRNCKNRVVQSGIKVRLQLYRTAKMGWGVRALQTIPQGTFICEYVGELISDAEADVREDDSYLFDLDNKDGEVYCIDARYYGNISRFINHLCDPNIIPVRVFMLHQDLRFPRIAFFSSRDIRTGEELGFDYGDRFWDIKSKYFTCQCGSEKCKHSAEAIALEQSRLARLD
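G9a (20 nM) preincubated 15 min RT with compounds, then 500 nM biotinylated H3K9 peptide and 20 uM SAM added; 2 h RT reaction. Monomethyl-H3K9 product detected by AlphaScreen with anti-H3K9me1 antibody, streptavidin donor and anti-rabbit IgG acceptor beads.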
L3MBTL1 inh = L3MBTL1 (human) inhibition. Q9Y468. AlphaScreen L3MBTL1–H3K9me1 peptide binding. Potency, µM (titrated, usually from 57.1 µM), without a hit: at the top dose activity, negative = inhibition, actives largely listed as inhibitors. 230,000 tested, 0.66% active. AID 485360; note: % is set by controls: 0 for no effect and ±100 for the full control effect; nearly all actives have a fitted effect of over 60% in size
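AlphaScreen proximity signal between nickel-chelate acceptor and streptavidin donor beads (final 10 ug/mL) reports binding of 50 nM L3MBTL1 to 75 nM biotin-H3 K9me1 peptide; complex incubated with compounds 30 min at room temperature; cefsulodin titration as control.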
Active calls of the source: *; ? = inconclusive; . = no result shown; ! = not active in a repeat; [ ] = remark or other dose. Most compounds without a hit are left out; they make up all but 12% or so of the library. Calls come from the whole dose curve; as a rule, active = well fitted curve in the direction sought with a large enough effect; inconclusive = small, poorly fitted or top-dose-only effect, or another doubt; inactive = no such curve, though single readings can be large; an effect the other way counts as inactive or inconclusive. Potency is the fitted concentration of half-maximal effect.

SMILES | HP1b binding inh | BAZ2B block | JMJD2A Tudor inh | Sfp inh | G9a block | L3MBTL1 inh
CCN(CC)CCOc1ccc(Cc2ccccc2)cc1 | . | . | . | 79µM*! | 8%[59 µM] | .
COc1cc(/C=N/NS(=O)(=O)c2ccc(C(C)(C)C)cc2)cc([N+](=O)[O-])c1O | ? | ? | 56µM* | -5% | 18µM* | -24%
O=C(CCS(=O)(=O)c1ccccc1Cl)NCc1ccc(F)cc1 | 66% | 21% | -6% | -3% | 50µM* | -4%
CS/C(N)=N/N=C/c1c(O)ccc2ccccc12 | 61% | -18% | -17%[11.4 µM] | 2% | 11µM* | -9%
COc1cc(CN2CCc3nc(Nc4ccc5c(c4)OCCO5)ncc3C2)cc(OC)c1OC | -14% | ? | ? | . | -17%[12.7 µM] | .
O=[N+]([O-])c1ccc(Nc2ccc(Cl)cc2)nc1 | 38% | -1% | -8% | 16% | 8% | 4%
CCOC(=O)c1ccc(Nc2nc(C(=O)OCC)nc3ccccc23)cc1 | 61% | -2% | -12% | -9% | -5%[59 µM] | -9%
Cc1cc(/C=C2\NC(=O)N(Cc3ccc(Cl)cc3)C2=O)c(C)n1C | 22% | -28% | -29% | 0% | 16µM* | -22%
C#CCCCC(=S)Nc1ccccc1 | . | . | . | 4% | . | .
CC(C)(C)c1ccc(S(=O)(=O)NCC(=O)N2CCCC2)cc1 | 15% | 1% | -10% | 22% | -8% | -3%
CC(c1n[nH]c(=S)n1-c1ccccc1)N1CCCCC1 (stereo unspecified) | 47% | -21% | 7.1µM* | 2% | 18µM* | 0%
COc1ccccc1N1CCN(C(=O)c2ccc3[nH]c4c(c3c2)CC(C)CC4)CC1 (stereo unspecified) | ? | 40µM* | ? | -2% | ? | -14%
COc1ccc(O)c(/C=C2/SC(=S)N(Cc3ccccc3)C2=O)c1 | ? | 32µM* | 40µM* | ? | 4.5µM* | .
COn1c(=O)c(-c2cccc(Br)c2)[n+]([O-])c2ccccc21 | 39% | -35% | -7% | 14% | 7% | 7%
O=C(Nc1ccc(S(=O)(=O)N2CCCC2)cc1)c1cccc(OC(F)F)c1 | 19% | 7% | -18% | . | 35µM* | -6%
O=C(CN(c1ccccc1)S(=O)(=O)c1ccccc1)NCCSCc1ccco1 | -16% | 50µM* | 56µM* | -20% | ? | -14%
CCOc1ccc(Br)cc1/C(C)=N\NC1=NCCN1 | 19% | -8% | -17% | 4% | 56µM* | .
CCN(CC)S(=O)(=O)c1ccc(C(=O)NCc2n[nH]c(=S)n2Cc2ccccc2)cc1 | 21% | -5% | 28µM* | -14% | ? | 3%
O=C(O)Cc1ccc(NS(=O)(=O)c2ccccc2Cl)cc1 | 20% | ? | -4% | -27% | 22µM* | -14%
COCCn1c(SCC(=O)Nc2cccnc2Cl)nc2cc(Cl)ccc2c1=O | 24% | 6% | -6% | . | -28%[2.33 µM] | -6%
C(=N\N1CCN(Cc2ccccc2)CC1)/c1cccs1 | -19% | ? | ? | 10% | ? | -25%
COc1ccc(C(=O)COC(=O)c2ccccc2NS(=O)(=O)c2ccc(O)c([N+](=O)[O-])c2)cc1 | -29% | 56µM* | ? | 8% | ? | -27%
CN(/N=C/c1ccc2c(c1)OCO2)c1ccccc1 | -31% | 28µM* | ? | ? | 10µM* | -29%
O=C(Nc1ccccc1)N1CC=C(c2ccccc2)CC1 | . | 8% | . | 28% | -42%[12.7 µM] | .
Clc1ccc(CN2CCN(c3ncccn3)CC2)cc1Cl | -24% | 79µM* | 13µM* | -15% | . | -3%
SMILES | HP1b binding inh | BAZ2B block | JMJD2A Tudor inh | Sfp inh | G9a block | L3MBTL1 inh
COc1ccc(-n2nc(C(=O)NCC(=O)N3CCN(c4ccccc4OC)CC3)c3ccccc3c2=O)cc1OC | 8% | -13% | -19% | -4% | 9% | .
Cc1ccccc1CNC(=O)Cn1cc2c(n1)-c1c(oc(C(=O)N3CCCC3)c1C)CC2 | 15% | ? | -35% | . | ? | .
COc1ccc2oc(=O)cc(CN3CCN(Cc4ccccc4)CC3)c2c1 | 14% | -18% | -33% | . | -35%[59 µM] | .
O=C(NCc1ccncc1)/C(=C/c1cccc([N+](=O)[O-])c1)NC(=O)c1ccccc1 | 28% | 2% | -12% | 12% | 19% | -4%
COc1ccccc1NS(=O)(=O)c1ccc(O)c(C(=O)OCc2cccc([N+](=O)[O-])c2)c1 | 8% | . | -24% | -5% | -7% | -11%
CCOc1cc(C2CC(=O)NC(SCC)=C2C#N)ccc1O (stereo unspecified) | 41% | -4% | -4% | 4% | 50µM* | .
COc1cc(C)cc2oc(=O)c(CC(=O)NCCc3ccc(Cl)cc3)c(C)c12 | 52% | 29% | -12% | . | 16%[59 µM] | .
CCOC(=O)c1ccc(NC(=O)Cc2coc3cc(C)cc(C)c23)cc1 | 43% | -3% | 8% | . | -4%[59 µM] | .
O=C(Nc1ccc2oc(-c3ccncc3)nc2c1)c1ccco1 | 68% | ? | -30% | 5% | 40µM* | .
COC(=O)C1=C[C@@H](C(=O)OC)[C@@H]2C3=C(C(=O)[C@@]2(C)NC(=O)c2ccccc2)[C@H](c2ccccc2)n2c(=O)n(-c4ccccc4)c(=O)n2[C@@H]3C1 | 13% | . | -30% | . | . | .
CCOc1ccc(C(C)NC(=S)NC2CCCCC2)cc1OCC (stereo unspecified) | 10% | -30% | -14% | 15% | -32% | .
O=C1C=C(NCc2ccc(Cl)cc2)CC(c2ccco2)C1 (stereo unspecified) | ? | 50µM* | ? | 6% | 0%[59 µM] | -13%
N#CC1=C(N)Oc2cc(N)ccc2C1c1cccc(Br)c1 (stereo unspecified) | 17% | ? | ? | 6% | 4% | -4%
COc1ccc2c(CCNC(N)=S)c[nH]c2c1 | -18% | 89µM* | 20µM* | 2% | -42% | .
CCCCOc1ccc(CC(=O)NO)cc1 | 44% | -24% | -6% | -2% | 28µM*! | -1%
COC(=O)CN1C(=O)Nc2ccc(Cl)cc2C1c1ccccc1 (stereo unspecified) | 19% | -19% | -12% | -1% | 7% | .
COc1ccc(N2CCN(c3nc(Nc4ccc(F)cc4)nc(OC)n3)CC2)cc1 | . | 11% | . | 5% | 19% | 2%
COC(=O)c1sccc1NC(=O)CN(C)NS(=O)(=O)c1ccc(Cl)cc1 | 10% | -10% | -31% | 16% | 12%[59 µM] | 1%
O=C(CN1C(=O)COc2ccc(Cl)cc21)NC1CC1 | 32% | -3% | -7% | -1% | . | .
NC(=O)CC(NC(=O)c1ccccc1)c1ccc(NCc2ccc(F)c(F)c2)c([N+](=O)[O-])c1 (stereo unspecified) | 3% | ? | ? | 12% | 71µM* | -2%
COC(=O)C1=C(C)N(Cc2ccccc2)C(=NCc2ccco2)N[C@H]1c1ccc(Br)cc1 | . | 79µM* | . | -7% | 0%[12.7 µM] | .
CC1CCN(CCCn2c(=S)[nH]c3c(sc4ccccc43)c2=O)CC1 | 1% | -25% | ? | -23% | 8.9µM* | -2%
O=C1NC(=S)N/C1=C/c1cccc([N+](=O)[O-])c1O | -11% | ? | -24% | -17% | -3%[2.33 µM] | -5%
CC1CCN(CCOCCSc2ccc(Cl)cc2)CC1 | ? | 50µM* | 7.1µM* | -19% | . | -1%
O=C1/C(=C/c2ccncc2)SC(=S)N1N1CCOCC1 | -14% | -33% | -21% | 56µM* | -124%[59 µM] | .
